# Measurements as given in publication PMC12820563, “FoxP3 forms a head-to-head dimer in vivo and stabilizes its multimerization on adjacent microsatellites”.
# Whole data set: some 16,000 sequences, median “rpm ratio (pull-down/input)” near 0.94, cut for the highest 2% near 1.7. What follows is part of a selection rich in the highest values, with near analogues and random picks from the rest.
# Biological target: T1, MBP-FoxP1dN (Mus musculus, UniProt P58462 326-579)
# T1 sequence: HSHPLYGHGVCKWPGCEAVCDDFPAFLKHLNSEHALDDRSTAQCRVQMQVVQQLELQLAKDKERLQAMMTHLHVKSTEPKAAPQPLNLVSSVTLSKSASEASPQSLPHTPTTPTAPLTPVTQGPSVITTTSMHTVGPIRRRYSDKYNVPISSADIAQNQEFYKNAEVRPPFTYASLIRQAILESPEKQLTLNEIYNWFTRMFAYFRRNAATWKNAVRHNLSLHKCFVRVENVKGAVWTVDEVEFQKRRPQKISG
# Assay: PD-seq (MBP pull-down with sequencing); 20 mM Tris-HCl pH 7.5, 100 mM NaCl, 1.5 mM MgCl2, 0.4 uM protein, 0.1 uM dsDNA library, 30 min, room temperature, amylose pull-down; high values mean tight binding
# Settings: protein: recombinant; tags: His6-MBP; chain copies: 2; dsDNA, one strand shown
# Method in brief: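 E. coli-expressed mouse FoxP3 or FoxP1 fragment, N-terminus removed and tagged with His6-MBP, was used at 0.4 µM against 0.1 µM of a Klenow-filled degenerate double-stranded DNA library. After 30 min at room temperature in Tris pH 7.5 buffer with NaCl and MgCl2, complexes were pulled down on amylose resin and washed three times. Binding is pull-down over input reads-per-million enrichment from pooled replicates of the proteinase K-released, PCR-barcoded, Illumina-sequenced DNA.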
row,Sequence,binding signal
1,GATGATTGTTCTCCCAGCTGATGAATTTGCAACATCGAGTAAACAAATTTTCCTAATCTTTCTGTTCAAGCGCCATCTAC,1.7 RPM ratio (pull-down/input)
2,GATGATTGTTCTCCCAGCTGATGAATTAGTGTCGTCGAGTAAACAAATTTTCCTAATCTTTCTGTTCAAGCGCCATCTAC,0.949 RPM ratio (pull-down/input)
3,GATGATTGTTCTCCCAGCTGATGAATTGTATACGTCGAGTAAACAAATTTTCCTAATCTTTCTGTTCAAGCGCCATCTAC,1.82 RPM ratio (pull-down/input)
4,GATGATTGTTCTCCCAGCTGATGAATTTGCTTTTTCGAGTAAACAAATTTTCCTAATCTTTCTGTTCAAGCGCCATCTAC,1.21 RPM ratio (pull-down/input)
5,GATGATTGTTCTCCCAGCTGATGAATTTATATTCTCGAGTAAACAAATTTTCCTAATCTTTCTGTTCAAGCGCCATCTAC,1.04 RPM ratio (pull-down/input)
6,GATGATTGTTCTCCCAGCTGATGAATTCTATTCATCGAGTAAACAAATTTTCCTAATCTTTCTGTTCAAGCGCCATCTAC,0.915 RPM ratio (pull-down/input)
7,GATGATTGTTCTCCCAGCTGATGAATTGAACGTCTCGAGTAAACAAATTTTCCTAATCTTTCTGTTCAAGCGCCATCTAC,0.787 RPM ratio (pull-down/input)
8,GATGATTGTTCTCCCAGCTGATGAATTTGTACCATCGAGTAAACAAATTTTCCTAATCTTTCTGTTCAAGCGCCATCTAC,1.17 RPM ratio (pull-down/input)
9,GATGATTGTTCTCCCAGCTGATGAATTGAGTGTATCGAGTAAACAAATTTTCCTAATCTTTCTGTTCAAGCGCCATCTAC,1.16 RPM ratio (pull-down/input)
10,GATGATTGTTCTCCCAGCTGATGAATTACGATCGTCGAGTAAACAAATTTTCCTAATCTTTCTGTTCAAGCGCCATCTAC,0.952 RPM ratio (pull-down/input)
11,GATGATTGTTCTCCCAGCTGATGAATTGATCTAATCGAGTAAACAAATTTTCCTAATCTTTCTGTTCAAGCGCCATCTAC,1.19 RPM ratio (pull-down/input)
12,GATGATTGTTCTCCCAGCTGATGAATTTCGGTTCTCGAGTAAACAAATTTTCCTAATCTTTCTGTTCAAGCGCCATCTAC,0.825 RPM ratio (pull-down/input)
13,GATGATTGTTCTCCCAGCTGATGAATTTGTCCTTTCGAGTAAACAAATTTTCCTAATCTTTCTGTTCAAGCGCCATCTAC,1.08 RPM ratio (pull-down/input)
14,GATGATTGTTCTCCCAGCTGATGAATTTTCTGTGTCGAGTAAACAAATTTTCCTAATCTTTCTGTTCAAGCGCCATCTAC,0.968 RPM ratio (pull-down/input)
15,GATGATTGTTCTCCCAGCTGATGAATTATTCTTTTCGAGTAAACAAATTTTCCTAATCTTTCTGTTCAAGCGCCATCTAC,1.17 RPM ratio (pull-down/input)
16,GATGATTGTTCTCCCAGCTGATGAATTGTGCCTGTCGAGTAAACAAATTTTCCTAATCTTTCTGTTCAAGCGCCATCTAC,0.964 RPM ratio (pull-down/input)
17,GATGATTGTTCTCCCAGCTGATGAATTATTAGATTCGAGTAAACAAATTTTCCTAATCTTTCTGTTCAAGCGCCATCTAC,1.08 RPM ratio (pull-down/input)
18,GATGATTGTTCTCCCAGCTGATGAATTTGGGTCTTCGAGTAAACAAATTTTCCTAATCTTTCTGTTCAAGCGCCATCTAC,0.904 RPM ratio (pull-down/input)
19,GATGATTGTTCTCCCAGCTGATGAATTGTTGCAATCGAGTAAACAAATTTTCCTAATCTTTCTGTTCAAGCGCCATCTAC,1.87 RPM ratio (pull-down/input)
20,GATGATTGTTCTCCCAGCTGATGAATTAGCTCGGTCGAGTAAACAAATTTTCCTAATCTTTCTGTTCAAGCGCCATCTAC,0.829 RPM ratio (pull-down/input)
21,GATGATTGTTCTCCCAGCTGATGAATTCATGTAATCGAGTAAACAAATTTTCCTAATCTTTCTGTTCAAGCGCCATCTAC,1.5 RPM ratio (pull-down/input)

row,Sequence,binding signal
1,GATGATTGTTCTCCCAGCTGATGAATTGATGATCTCGAGTAAACAAATTTTCCTAATCTTTCTGTTCAAGCGCCATCTAC,0.99 RPM ratio (pull-down/input)
2,GATGATTGTTCTCCCAGCTGATGAATTTTTGTTTTCGAGTAAACAAATTTTCCTAATCTTTCTGTTCAAGCGCCATCTAC,2.71 RPM ratio (pull-down/input)
3,GATGATTGTTCTCCCAGCTGATGAATTTACCCCGTCGAGTAAACAAATTTTCCTAATCTTTCTGTTCAAGCGCCATCTAC,1.07 RPM ratio (pull-down/input)
4,GATGATTGTTCTCCCAGCTGATGAATTGTATTAATCGAGTAAACAAATTTTCCTAATCTTTCTGTTCAAGCGCCATCTAC,1.24 RPM ratio (pull-down/input)
5,GATGATTGTTCTCCCAGCTGATGAATTGCAACAATCGAGTAAACAAATTTTCCTAATCTTTCTGTTCAAGCGCCATCTAC,1.91 RPM ratio (pull-down/input)
6,GATGATTGTTCTCCCAGCTGATGAATTAATCGCGTCGAGTAAACAAATTTTCCTAATCTTTCTGTTCAAGCGCCATCTAC,1.01 RPM ratio (pull-down/input)
7,GATGATTGTTCTCCCAGCTGATGAATTAGTACTGTCGAGTAAACAAATTTTCCTAATCTTTCTGTTCAAGCGCCATCTAC,1 RPM ratio (pull-down/input)
8,GATGATTGTTCTCCCAGCTGATGAATTATGAATTTCGAGTAAACAAATTTTCCTAATCTTTCTGTTCAAGCGCCATCTAC,1.03 RPM ratio (pull-down/input)
9,GATGATTGTTCTCCCAGCTGATGAATTGTTGTATTCGAGTAAACAAATTTTCCTAATCTTTCTGTTCAAGCGCCATCTAC,2.21 RPM ratio (pull-down/input)
10,GATGATTGTTCTCCCAGCTGATGAATTCTTCTGATCGAGTAAACAAATTTTCCTAATCTTTCTGTTCAAGCGCCATCTAC,0.96 RPM ratio (pull-down/input)
11,GATGATTGTTCTCCCAGCTGATGAATTGTATCTTTCGAGTAAACAAATTTTCCTAATCTTTCTGTTCAAGCGCCATCTAC,1.31 RPM ratio (pull-down/input)
12,GATGATTGTTCTCCCAGCTGATGAATTTCAGTTATCGAGTAAACAAATTTTCCTAATCTTTCTGTTCAAGCGCCATCTAC,1.02 RPM ratio (pull-down/input)
13,GATGATTGTTCTCCCAGCTGATGAATTTGTGTAATCGAGTAAACAAATTTTCCTAATCTTTCTGTTCAAGCGCCATCTAC,1.97 RPM ratio (pull-down/input)
14,GATGATTGTTCTCCCAGCTGATGAATTTGATTATTCGAGTAAACAAATTTTCCTAATCTTTCTGTTCAAGCGCCATCTAC,1.2 RPM ratio (pull-down/input)
15,GATGATTGTTCTCCCAGCTGATGAATTTTGATTGTCGAGTAAACAAATTTTCCTAATCTTTCTGTTCAAGCGCCATCTAC,1.67 RPM ratio (pull-down/input)
16,GATGATTGTTCTCCCAGCTGATGAATTACAATGTTCGAGTAAACAAATTTTCCTAATCTTTCTGTTCAAGCGCCATCTAC,1.4 RPM ratio (pull-down/input)
17,GATGATTGTTCTCCCAGCTGATGAATTAAAGGAATCGAGTAAACAAATTTTCCTAATCTTTCTGTTCAAGCGCCATCTAC,0.934 RPM ratio (pull-down/input)
18,GATGATTGTTCTCCCAGCTGATGAATTTGGCAGCTCGAGTAAACAAATTTTCCTAATCTTTCTGTTCAAGCGCCATCTAC,0.875 RPM ratio (pull-down/input)
19,GATGATTGTTCTCCCAGCTGATGAATTAAGATCTTCGAGTAAACAAATTTTCCTAATCTTTCTGTTCAAGCGCCATCTAC,0.868 RPM ratio (pull-down/input)
20,GATGATTGTTCTCCCAGCTGATGAATTACCGGGCTCGAGTAAACAAATTTTCCTAATCTTTCTGTTCAAGCGCCATCTAC,0.841 RPM ratio (pull-down/input)
